Experimental data as given in the supplement of paper PMC7695840.
Structures can show the parent of a compound that is named as a salt.

Legend:
[1] = tested on: Staphylococcus aureus MW2 delta-mecA (mecA-); test: normalized GFP fluorescence (growth of mecA- strain) (fraction of control range); higher = more growth of mecA- strain; settings: compound concentration: 150 uM; cefoxitin: subinhibitory; fluorescent label: GFP
In short: (§1)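 Pre-induced S. aureus MW2 cells carrying the gene (DsRed) and deletion cells lacking it (GFP) were combined 1:1 in LB containing a subinhibitory antibiotic dose set each day, then dispensed at 5 µL/well onto 150 μM compound (1.5% DMSO) in 1536-well plates as a single replicate. After 20 h at 37 °C and 90% humidity without shaking, DsRed (540/590) and GFP (485/520) were read. Each channel was scaled per plate between the medians of the single-strain controls, and plates with high untreated ratios and rows with DsRed/GFP >10 were excluded.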

[2] = tested on: Staphylococcus aureus MW2 (mecA+); test: normalized DsRed fluorescence (growth of mecA+ strain) (fraction of control range); higher = more growth of mecA+ strain; settings: compound concentration: 150 uM; cefoxitin: subinhibitory; fluorescent label: DsRed
In short: as §1

Row | Structure (SMILES) | normalized GFP fluorescence [1] | normalized DsRed fluorescence [2]
1 | CC(O)(CC(=O)O)CC(=O)O | 0.226 | 0.945
2 | COc1cc2nccc(Oc3ccc(NC(=O)C4(C(=O)Nc5ccc(F)cc5)CC4)cc3)c2cc1OC [Cabozantinib malate] | 0.367 | 0.686
3 | CNS(=O)(=O)CCc1ccc2[nH]cc(C3CCN(C)CC3)c2c1 [Naratriptan HCl] | 0.395 | 0.662
4 | Cc1cc(CC(=O)O)n(C)c1C(=O)c1ccc(Cl)cc1 | 0.288 | 0.63
5 | CC(=O)N(CC(O)CN(C(C)=O)c1c(I)c(C(=O)NCC(O)CO)c(I)c(C(=O)NCC(O)CO)c1I)c1c(I)c(C(=O)NCC(O)CO)c(I)c(C(=O)NCC(O)CO)c1I (configuration not stated) | 0.268 | 0.83
6 | CN(C)CCc1c[nH]c2ccc(Cn3cncn3)cc12 | 0.425 | 0.751
7 | O.O.O.O.O.O.O.O.O.O.O.O.O.O.O.O.O.O.O.O.O=S(=O)([O][Al])OC[C@H]1O[C@@](COS(=O)(=O)[O][Al])(O[C@H]2O[C@H](COS(=O)(=O)[O][Al])[C@@H](OS(=O)(=O)[O][Al])[C@H](OS(=O)(=O)[O][Al])[C@H]2OS(=O)(=O)[O][Al])[C@@H](OS(=O)(=O)[O][Al])[C@@H]1OS(=O)(=O)[O][Al].[Al] | 0.405 | 0.842
8 | CC[C@@H]([C@H](C)O)n1ncn(-c2ccc(N3CCN(c4ccc(OC[C@@H]5CO[C@@](Cn6cncn6)(c6ccc(F)cc6F)C5)cc4)CC3)cc2)c1=O [Posaconazole] | 0.833 | 0.572
9 | CCCC(=O)Nc1ccc(OCC(O)CNC(C)C)c(C(C)=O)c1 (configuration not stated) | 0.332 | 0.62
10 | CN(CCOc1ccc(NS(C)(=O)=O)cc1)CCc1ccc(NS(C)(=O)=O)cc1 [Dofetilide (Tikosyn)] | 0.244 | 1.28
11 | CC1=NN(c2ccc(C)c(C)c2)C(=O)/C1=N\Nc1cccc(-c2cccc(C(=O)O)c2)c1O | -0.0259 | 0.021
12 | Cc1ccc(NC(=O)c2ccc(CN3CCN(C)CC3)cc2)cc1Nc1nccc(-c2cccnc2)n1 [Imatinib Mesylate] | 0.184 | 0.918
13 | CN(C)CCN(Cc1ccccc1)c1ccccn1 | 0.488 | 0.468
14 | O=C(OCc1ccccc1)c1ccccc1 | 0.269 | 0.596
15 | CC[C@]1(O)C[C@@H]2CN(CCc3c([nH]c4ccccc34)[C@@](C(=O)OC)(c3cc4c(cc3OC)N(C)[C@H]3[C@@](O)(C(=O)OC)[C@H](OC(C)=O)[C@]5(CC)C=CCN6CC[C@]43[C@@H]65)C2)C1 [Vinblastine] | 0.0776 | 0.851
16 | NC(=O)c1cn(Cc2c(F)cccc2F)nn1 [Rufinamide (Banzel)] | 0.199 | 0.955
17 | OCCN(CCO)c1nc(N2CCCCC2)c2nc(N(CCO)CCO)nc(N3CCCCC3)c2n1 | 0.523 | 0.744
18 | Nc1nc(CC(=O)Nc2ccc(CCNC[C@H](O)c3ccccc3)cc2)cs1 [Mirabegron (YM178)] | 0.336 | 1.03
19 | CC1(C)[C@@H](OC(=O)CCC(=O)O)CC[C@]2(C)[C@H]3C(=O)C=C4[C@@H]5C[C@@](C)(C(=O)O)CC[C@]5(C)CC[C@@]4(C)[C@]3(C)CC[C@@H]12 | 0.146 | 0.249
20 | COC(=O)C1=C(C#N)NC(C)=C(C(=O)OC(C)C)C1c1cccc([N+](=O)[O-])c1 (configuration not stated) [Nilvadipine (ARC029)] | 0.333 | 1.55
21 | N[C@@H](CC(=O)N1CCn2c(nnc2C(F)(F)F)C1)Cc1cc(F)c(F)cc1F | 0.306 | 0.577
22 | COc1ccc2cc([C@H](C)C(=O)O)ccc2c1 [Naproxen (Aleve)] | 0.0134 | 0.825
23 | O=c1[nH]c(=O)n([C@H]2C[C@H](O)[C@@H](CO)O2)cc1I | 0.363 | 0.546
24 | COCCc1ccc(OCC(O)CNC(C)C)cc1 (configuration not stated) | 0.861 | 0.587

Row | Structure (SMILES) | normalized GFP fluorescence [1] | normalized DsRed fluorescence [2]
25 | O=C(NCC1CCCCN1)c1cc(OCC(F)(F)F)ccc1OCC(F)(F)F (configuration not stated) | 0.508 | 0.624
26 | COc1cc2c(Oc3ccc4[nH]c(C)cc4c3F)ncnc2cc1OCCCN1CCCC1 [Cediranib (AZD2171)] | -0.00111 | 1.4
27 | Nc1nc(O)c2ncn(CCC(CO)CO)c2n1 | 0.331 | 0.941
28 | COCCCOc1cc(C[C@@H](C[C@H](N)[C@@H](O)C[C@H](C(=O)NCC(C)(C)C(N)=O)C(C)C)C(C)C)ccc1OC | 0.131 | 0.717
29 | Clc1ccc(COC(Cn2ccnc2)c2ccc(Cl)cc2Cl)cc1 (configuration not stated) [Econazole nitrate (Spectazole)] | -0.00195 | 0.01
30 | CCCN(CCC)S(=O)(=O)c1ccc(C(=O)O)cc1 | 0.462 | 0.343
31 | O=C(O)CCNC(=O)c1ccc(/N=N/c2ccc(O)c(C(=O)O)c2)cc1 | 0.565 | 0.891
32 | C=C[C@H]1CN2CC[C@H]1C[C@H]2[C@H](O)c1ccnc2ccc(OC)cc12 | 0.628 | 0.748
33 | OC(CCN1CCCCC1)(c1ccccc1)C1CC2C=CC1C2 (configuration not stated) [Biperiden hydrochloride] | 0.119 | 0.714
34 | COc1ccccc1N1CCN(CCCNc2cc(=O)n(C)c(=O)n2C)CC1 [Urapidil hydrochloride] | 0.413 | 0.557
35 | Cc1ncc([N+](=O)[O-])n1CC(O)CCl (configuration not stated) | 0.488 | 0.705
36 | CN1CCCC(n2nc(Cc3ccc(Cl)cc3)c3ccccc3c2=O)CC1 (configuration not stated) [Azelastine hydrochloride (Astelin)] | 0.112 | 1.13
37 | CC1=NN(c2ccccc2)C(=O)C1 [Edaravone (MCI-186)] | 0.706 | 0.531
38 | COc1cc(Nc2c(C#N)cnc3cc(OCCCN4CCN(C)CC4)c(OC)cc23)c(Cl)cc1Cl [Bosutinib (SKI-606)] | -0.0247 | 0.727
39 | CCN(CC)C(=O)c1cccnc1 | 0.263 | 0.829
40 | COC(=O)[C@@H]1CC2=CC(=O)CC[C@]2(C)[C@@]23O[C@@H]2C[C@@]2(C)[C@@H](CC[C@@]24CCC(=O)O4)[C@H]13 [Eplerenone] | 0.583 | 0.645
41 | CC(CCc1ccccc1)NCC(O)c1ccc(O)c(C(N)=O)c1 (configuration not stated) | 0.745 | 0.7
42 | Cc1cn([C@H]2C[C@H](N=[N+]=[N-])[C@@H](CO)O2)c(=O)[nH]c1=O | 0.317 | 0.887
43 | NC(=O)c1cc[n+](CC2=C(C(=O)O)N3C(=O)[C@@H](NC(=O)[C@@H](c4ccccc4)S(=O)(=O)[O-])[C@H]3SC2)cc1 | 0.172 | 1.03
44 | COc1cc2nc(N(C)CCCNC(=O)C3CCCO3)nc(N)c2cc1OC (configuration not stated) | 0.343 | 0.686
45 | CCCCC(=O)O[C@H]1CC[C@H]2[C@@H]3CCc4cc(O)ccc4[C@H]3CC[C@]12C | 0.109 | 0.605
46 | COc1cc2nc(N3CCN(C(=O)C4CCCO4)CC3)nc(N)c2cc1OC (configuration not stated) [Terazosin HCl (Hytrin)] | 0.321 | 0.745
47 | COCCOC(=O)C1=C(C)NC(C)=C(C(=O)OC/C=C/c2ccccc2)C1c1cccc([N+](=O)[O-])c1 (configuration not stated) [Cilnidipine] | 0.176 | 0.777
48 | CC(=O)/N=c1/sc(S(N)(=O)=O)nn1C | 0.574 | 0.53

Row | Structure (SMILES) | normalized GFP fluorescence [1] | normalized DsRed fluorescence [2]
49 | CC/C(=C(/CC)c1ccc(O)cc1)c1ccc(O)cc1 | 0.0115 | 0.065
50 | CCOC(=O)[C@H](CCc1ccccc1)N[C@H]1CS[C@H](c2cccs2)CN(CC(=O)O)C1=O [Temocapril HCl] | 0.372 | 0.936
51 | O=C(O)CCCC[C@@H]1SC[C@@H]2NC(=O)N[C@@H]21 | 0.414 | 0.604
52 | CN[C@@H]1[C@H](O[C@H]2[C@H](O[C@H]3[C@H](O)[C@@H](O)[C@H](N=C(N)N)[C@@H](O)[C@@H]3N=C(N)N)O[C@@H](C)[C@]2(O)C=O)O[C@@H](CO)[C@H](O)[C@H]1O | 0.752 | 0.69
53 | NCCNCCNCCN | 0.763 | 0.66
54 | CNC(=O)c1ccc(N2C(=S)N(c3ccc(C#N)c(C(F)(F)F)c3)C(=O)C2(C)C)cc1F [MDV3100 (Enzalutamide)] | 0.245 | 0.592
55 | COc1cc2c(cc1OC)CC(=O)N(CCCN(C)C[C@H]1Cc3cc(OC)c(OC)cc31)CC2 [Ivabradine HCl (Procoralan)] | 0.478 | 0.555
56 | CCOC(=O)[C@H](CCc1ccccc1)N[C@@H](C)C(=O)N1[C@H](C(=O)O)C[C@H]2CCCC[C@@H]21 | 0.598 | 0.51
57 | CCCc1nc(C)c2c(O)nc(-c3cc(S(=O)(=O)N4CCN(CC)CC4)ccc3OCC)nn12 | 0.68 | 0.461
58 | CC(Oc1c(Cl)cccc1Cl)C1=NCCN1 (configuration not stated) | 0.693 | 0.569
59 | O=C1Cc2cc(CCN3CCN(c4nsc5ccccc45)CC3)c(Cl)cc2N1 | 0.33 | 0.989
60 | CCCc1nc(C(C)(C)O)c(C(=O)OCc2oc(=O)oc2C)n1Cc1ccc(-c2ccccc2-c2nnn[nH]2)cc1 | 0.0265 | 0.605
61 | CCCCCCCCCCC[C@@H](C[C@@H]1OC(=O)[C@H]1CCCCCC)OC(=O)[C@H](CC(C)C)NC=O | 0.94 | 0.482
62 | O=C1N=C(O)NC1(c1ccccc1)c1ccccc1 | 0.309 | 1.06
63 | NS(=O)(=O)c1cc2c(cc1Cl)NCNS2(=O)=O | 0.562 | 0.865
64 | CCS(=O)(=O)CCn1c([N+](=O)[O-])cnc1C | 0.603 | 1.08
65 | COc1cc(C(=O)NCc2ccc(OCCN(C)C)cc2)cc(OC)c1OC | 0.326 | 0.862
66 | CC(C)c1nc(CN(C)C(=O)N[C@H](C(=O)N[C@@H](Cc2ccccc2)C[C@H](O)[C@H](Cc2ccccc2)NC(=O)OCc2cncs2)C(C)C)cs1 [Ritonavir] | 0.0352 | 1.01
67 | NC(=O)N1c2ccccc2C=Cc2ccccc21 | 0.497 | 0.792
68 | CC[C@@H]1C(=O)OC[C@@H]1Cc1cncn1C | 0.483 | 0.892
69 | O=C(C1CCCCC1)N1CC(=O)N2CCc3ccccc3C2C1 (configuration not stated) | 0.421 | 0.542
70 | NC(=O)N/N=C/c1ccc([N+](=O)[O-])o1 [Nitrofurazone (Nitrofural)] | 0.0137 | 0.0574
71 | O=C1CCc2ccc(OCCCCN3CCN(c4cccc(Cl)c4Cl)CC3)cc2N1 | 0.0969 | 0.824
